± gives the standard deviation.
Assays:
Settings in all cases: modulator concentration 10 µM
[1] = test system: RAW-Dual (murine macrophage reporter line); experiment: NF-kB reporter (SEAP) activity fold change vs agonist alone; higher = enhanced NF-kB activity
Method in brief: (§1)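 RAW-Dual murine macrophage reporter cells were seeded at 50 000 per well in 384-well plates and pre-incubated 1 hour at 37 °C with compound pin-transferred to 10 μM final. After 1 hour, a PRR agonist was added and cells incubated overnight. Supernatant NF-κB (SEAP, QUANTI-Blue, 620 nm absorbance) and IRF (Lucia luciferase, QUANTI-Luc, luminescence) signals were divided by the mean agonist-only control on the same plate to give fold change. Two replicate plates were averaged, with errors by propagation.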

[2] = test system: RAW-Dual (murine macrophage reporter line); experiment: IRF reporter (Lucia luciferase) activity fold change vs agonist alone; higher = enhanced IRF activity
Method in brief: as §1

[3] = test system: RAW-Dual (murine macrophage reporter line); experiment: viability score (confluency relative to resting cells, overnight) (fraction); higher = more viable, active = viable (0.7 or more)
Method in brief: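 A compound met the cutoff when both of two confluency masks exceeded 70% of resting cells. Those masks were made with IncuCyte software from IncuCyte images of RAW-Dual macrophages treated overnight at 10 μM final. This is the basis of the viability score, which is confluency relative to resting cells.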

[4] = agonist: CpG ODN 1826 0.5 ug/mL

Row | SMILES | NF-kB reporter [1, 4] | NF-kB reporter ([1]; agonist: LPS 0.1 ug/mL) | NF-kB reporter ([1]; agonist: MPLA […]) | IRF reporter ([2]; agonist: 3'3'-cGAMP 10 ug/mL) | IRF reporter ([2]; agonist: LPS 0.1 ug/mL) | IRF reporter ([2]; agonist: MPLA […]) | viability score [3]
1 | O=C(Nc1ccc(F)cc1)c1ccco1 | 0.904 ± 0.074 | 1.11 ± 0.12 | 1 ± 0.038 | 0.879 ± 0.15 | 1.03 ± 0.042 | 0.915 ± 0.11 | 0.996 (active)
2 | Cn1c(=O)[nH]c2nnc(-c3ccncc3)nc2c1=O | 0.815 ± 0.07 | 0.872 ± 0.077 | 1.07 ± 0.12 | 0.935 ± 0.05 | 1.32 ± 0.15 | 1.47 ± 0.2 | 1.02 (active)
3 | Cc1ccc(C=NN=C(c2ccccc2)c2ccccc2)o1 | 0.796 ± 0.061 | 0.988 ± 0.076 | 1.05 ± 0.15 | 0.61 ± 0.028 | 0.975 ± 0.098 | 1.07 ± 0.2 | 1.02 (active)
4 | CCOC(C#CCN(CC)CC)(c1ccccc1)c1ccccc1.Cl | 0.215 ± 0.018 | 0.353 ± 0.049 | 0.424 ± 0.031 | 0.773 ± 0.051 | 0.813 ± 0.054 | 1.62 ± 0.4 | 0.0625 (inactive)
5 | Ic1ccc(N=Cc2ccc(C=Nc3ccc(I)cc3)cc2)cc1 | 1.03 ± 0.081 | 0.868 ± 0.083 | 0.997 ± 0.097 | 0.954 ± 0.038 | 1.24 ± 0.19 | 1.44 ± 0.23 | 1.02 (active)
6 | CCOC(=O)CNS(=O)(=O)c1ccc([N+](=O)[O-])cc1 | 1.09 ± 0.093 | 1.05 ± 0.11 | 1.04 ± 0.061 | 0.997 ± 0.13 | 1.05 ± 0.044 | 1.09 ± 0.087 | 0.998 (active)
7 | Cc1cccc(OCCCSc2nc3ccccc3[nH]2)c1 | 0.919 ± 0.076 | 0.973 ± 0.11 | 1.14 ± 0.11 | 0.671 ± 0.021 | 1.28 ± 0.21 | 1.39 ± 0.24 | 0.949 (active)
8 | COc1ccc(C=C(NC(=O)c2cc(OC)c(OC)c(OC)c2)C(=O)NC(C(=O)O)C(C)C)c(OC)c1 (stereo not given) | 1.01 ± 0.091 | 0.985 ± 0.055 | 0.934 ± 0.11 | 0.908 ± 0.031 | 1.23 ± 0.18 | 1.04 ± 0.29 | 1.02 (active)
9 | COc1ccc(NC(=O)c2cn(-c3cc(N4CCCCC4)ncn3)cn2)cc1F | 1.31 ± 0.074 | 1.13 ± 0.086 | 1.22 ± 0.035 | 1.52 ± 0.45 | 1.01 ± 0.1 | 1.23 ± 0.3 | 0.97 (active)
10 | Cc1cc2nc(SCc3cc4c(cc3Cl)OCO4)[nH]c2cc1C | 0.749 ± 0.065 | 0.976 ± 0.047 | 0.91 ± 0.094 | 0.636 ± 0.042 | 1.2 ± 0.083 | 1.25 ± 0.12 | 1.01 (active)
11 | COC(CNC(=O)COc1cccc2c1OC(C)(C)C2)c1ccc(Cl)s1 (stereo not given) | 0.539 ± 0.028 | 1.19 ± 0.1 | 0.998 ± 0.043 | 0.873 ± 0.046 | 0.883 ± 0.06 | 1.14 ± 0.34 | 0.939 (active)
12 | CC1(C)CCCC2=C1CC1C(=O)NC(=O)C1C2 (stereo not given) | 0.88 ± 0.079 | 0.977 ± 0.076 | 0.948 ± 0.14 | 0.953 ± 0.085 | 1.16 ± 0.2 | 1.32 ± 0.33 | 1.03 (active)
13 | COc1ccc(N(CC(=O)N2CCc3ccccc3C2)S(C)(=O)=O)c(OC)c1 | 1.04 ± 0.13 | 1.09 ± 0.093 | 0.913 ± 0.057 | 0.992 ± 0.026 | 1.49 ± 0.28 | 1.13 ± 0.089 | 1.01 (active)
14 | CCOc1ccc(N2CCN(CC(=O)O)C2=O)cc1 | 1.15 ± 0.32 | 1.06 ± 0.11 | 1.02 ± 0.1 | 0.917 ± 0.063 | 0.968 ± 0.12 | 1.15 ± 0.21 | 0.997 (active)
15 | CN1C(=O)OC(C)(C)C1=O | 1.01 ± 0.12 | 1.09 ± 0.075 | 1.05 ± 0.03 | 1.04 ± 0.17 | 1.01 ± 0.14 | 0.957 ± 0.22 | 1 (active)
